The values that follow come from PubChem BioAssay.

Calls of active or inactive are those of the source. How the calls were made is not given here.

Sequence of Pantothenate synthetase (Mycobacterium tuberculosis (strain ATCC 25618 / H37Rv)) (P9WIL5 whole entry, looked up): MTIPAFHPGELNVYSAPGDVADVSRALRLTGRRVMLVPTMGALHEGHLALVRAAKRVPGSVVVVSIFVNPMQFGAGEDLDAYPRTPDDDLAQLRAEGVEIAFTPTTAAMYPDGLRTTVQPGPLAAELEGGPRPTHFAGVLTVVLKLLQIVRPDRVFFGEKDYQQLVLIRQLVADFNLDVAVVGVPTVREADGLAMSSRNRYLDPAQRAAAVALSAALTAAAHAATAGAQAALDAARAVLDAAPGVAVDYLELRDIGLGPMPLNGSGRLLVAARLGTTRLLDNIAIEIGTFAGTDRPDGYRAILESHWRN

The test has as its target Pantothenate synthetase (Mycobacterium tuberculosis (strain ATCC 25618 / H37Rv)) (UniProt P9WIL5). Kind of test: Recombinant Mtb pantothenate synthetase (PanC) inhibitors, coupled enzyme, confirmatory (AID 375).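 Further: 0% = full reaction with vehicle and 100% = no enzyme background.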 To be noted: coupled enzyme assay; at 10 µM, hits give high values.
Consider `Cn1c(NC(=O)c2cccc(Cn3cc(Cl)cn3)c2)nc2ccccc21`, for which the inhibition is 8% (inactive).
Under `Cn1c(C(=O)NCCCN2CCCCCC2)cc2c(=O)n(C)c3ccccc3c21` stands 0% (inactive); under `COc1ccc(OC)c(NC(=O)CSc2nnc(-c3ccco3)n2-c2ccccc2)c1`, 0% (inactive); under `Cc1nc2oc3c(NCc4ccccn4)ncnc3c2c2c1COC(C)(C)C2`, 0% (inactive).
Under `CCOC(=O)N1CCC(NC(=O)c2ccc(CS(=O)(=O)c3c(Cl)cccc3Cl)o2)CC1` stands 0% (inactive); under `CC(C)N(Cc1nc(-c2ccccc2)no1)C(=O)CCCN1C(=O)c2ccccc2C1=O`, 9% (inactive).
Consider `Cn1c(=O)c2c(nc(SCc3nn[nH]n3)n2Cc2ccccc2F)n(C)c1=O`, for which the inhibition is 0% (inactive).
Under `COc1ccc(C2CC(c3ccc(C)cc3)Nc3ncnn32)cc1` (stereo not given) stands 0% (inactive).
Under `CC1CC(=O)C2=C(C1)OC(N)=C(C#N)C2c1coc2ccccc2c1=O` (stereo not given) stands 6% (inactive); under `COc1ccc(S(=O)(=O)CCC(=O)O)cc1`, 6% (inactive); under `Cc1ccccc1-c1nc(CS(=O)(=O)CC(=O)NCc2ccc3c(c2)OCO3)c(C)o1`, 6% (inactive).
Regarding `CC(=O)Nc1ccc(Cl)c(C(N)=O)c1`, the inhibition was 2% (inactive).
The same measure for `COC(=O)c1ccc(NC(=O)C2CC(=O)N(c3cc(C)ccc3C)C2)cc1` (stereo not given): 5% (inactive); for `O=C(NCC1CCCO1)C1c2ccccc2C(=O)N1C1CCCCCC1` (stereo not given): 0% (inactive); for `Cc1ccc(-c2nnc(-c3ccc(Br)cc3)o2)o1`: 0% (inactive).
Under `COc1cccc(NC(=O)c2nnn(Cc3ccc(Br)cc3F)c2N)c1` stands 7% (inactive); under `O=C(CCN1CCN(C(=O)c2ccco2)CC1)Nc1ccc(F)cc1`, 2% (inactive); under `Cn1c(=O)c2c3c(sc2n2c(SCc4ccccc4)nnc12)CCCC3`, 0% (inactive).
`NS(=O)(=O)c1cc2c(cc1C(F)(F)F)NC(Cc1ccccc1)NS2(=O)=O` (stereo not given): the inhibition is 0% (inactive).
Under `COc1ccccc1-c1nnc(SCC(=O)N2CC(C)CC(C)C2)o1` (stereo not given) stands 4% (inactive); under `Cn1c(N2CCC(C(N)=O)CC2)nc2c1c(=O)n(Cc1ccc(Br)cc1)c(=O)n2C`, 0% (inactive).
Under `O=C(CN(c1ccc(F)cc1)S(=O)(=O)c1ccc2c(c1)OCCO2)NCC1CCCO1` (stereo not given) stands 0% (inactive).
The same measure for `CCOC(=O)c1ccc(NS(=O)(=O)c2ccc3c(c2)oc(=O)n3C)cc1`: 0% (inactive); for `COCCN(CCOC)S(=O)(=O)c1ccc(C(=O)Nc2nnc(C3CC3)o2)cc1`: 0% (inactive).
Take `O=C(COC(=O)c1ccco1)NCc1cccs1`: the inhibition is 0% (inactive).
Under `CCN1C(=C2C(=O)c3ccccc3C2=O)C=Cc2ccccc21` stands 0% (inactive); under `COc1cc2[nH]c(=O)n(CCCCCC(=O)N3CCN(c4ccccn4)CC3)c(=O)c2cc1OC`, 2% (inactive).
The same measure for `Cc1cccc(N(CC(=O)N2CCCC2)S(=O)(=O)c2ccccc2)c1C`: 0% (inactive); for `O=C(Nc1ccc(Br)cc1F)c1sccc1-n1cccc1`: 4% (inactive).
`CCOC(=O)c1cc2c(=O)n3ccccc3nc2n(CC(C)C)c1=NC(=O)c1ccco1`: the inhibition was 0% (inactive).
Under `COc1ccccc1N1CCN(C(=O)c2c(-c3c(Cl)cccc3Cl)noc2C)CC1` stands 0% (inactive); under `O=C(N1CCN(Cc2ccccc2)CC1)C12CC3CC(CC(C3)C1)C2`, 0% (inactive).
The same measure for `Cc1ccc(NC(=O)C2CCCN2S(=O)(=O)c2cccc3cccnc23)cc1F` (stereo not given): 0% (inactive); for `CC1(C)Cc2c(sc3ncnc(N)c23)CO1`: 14% (inactive); for `CC1CN(CC(O)COc2ccccc2C(C)(C)C)CC(C)O1` (stereo not given): 0% (inactive).
As to `Cc1ccccc1Cn1ccc(NC(=O)c2cnn3c(C(F)(F)F)cc(-c4ccco4)nc23)n1`, the inhibition is 5% (inactive).
The same measure for `CCOCCCNC(=O)C1CCC(CNS(=O)(=O)c2cccc3nsnc23)CC1` (stereo not given): 1% (inactive); for `C=CCn1c(SCC(=O)c2cc(C)n(C(C)COC)c2C)nc2sc(C)c(C)c2c1=O` (stereo not given): 4% (inactive).
With `CCOC(=O)N1CCC(n2c(SCC(=O)NCc3ccco3)nc3ccsc3c2=O)CC1`, the inhibition was 0% (inactive).
The same measure for `Cc1ccc(C)c2[nH]c(=O)c(CN(CCN3CCCC3)C(=O)Nc3cccc(Cl)c3)cc12`: 0% (inactive).

As usually defined, the inhibition is the change of the read-out against control, counted positive when it falls.
